The values that follow come from publication PMC11062922 (Nature Chemical Biology, 2023).

Experiment [1] deals with MAPK14. Details: species or system human, MV4-11 + K-562 + COLO205 + SK-N-BE2 + OVCAR-8. Conditions: compound concentrations:0.3nM, 1nM, 3nM, 10nM, 30nM, 100nM, 300nM, 1000nM,R2:0.95433345689641902,slope:0.62517275376181303,EC50 Standard Error, by the legend:Standard error of the EC50 estimation as provided by the drc package.
Experiment [2] concerns MAPKAPK2. Details: species or system human, MV4-11 + K-562 + COLO205 + SK-N-BE2 + OVCAR-8. The following applies: compound concentrations:0.3nM, 1nM, 3nM, 10nM, 30nM, 100nM, 300nM, 1000nM,R2:0.91890870064253904,slope:1.05096662120135,EC50 Standard Error, by the legend:Standard error of the EC50 estimation as provided by the drc package.
The test system of experiment [3] is RIPK2. Details: species or system human, MV4-11 + K-562 + COLO205 + SK-N-BE2 + OVCAR-8. Conditions: compound concentrations:0.3nM, 1nM, 3nM, 10nM, 30nM, 100nM, 300nM, 1000nM,R2:0.98843771673654501,slope:0.97698272947785902,EC50 Standard Error, by the legend:Standard error of the EC50 estimation as provided by the drc package.
Experiment [4] deals with RIPK3. Details: species or system human, MV4-11 + K-562 + COLO205 + SK-N-BE2 + OVCAR-8. The following applies: compound concentrations:0.3nM, 1nM, 3nM, 10nM, 30nM, 100nM, 300nM, 1000nM,R2:0.88646274803772895,slope:5.0878054739021197,EC50 Standard Error, by the legend:Standard error of the EC50 estimation as provided by the drc package.
In experiment [5] the test system is SPR. Further details: species or system human, MV4-11 + K-562 + COLO205 + SK-N-BE2 + OVCAR-8. Conditions: compound concentrations:0.3nM, 1nM, 3nM, 10nM, 30nM, 100nM, 300nM, 1000nM,R2:0.99512909296274499,slope:1.24359258072984,EC50 Standard Error, by the legend:Standard error of the EC50 estimation as provided by the drc package.
The test system of experiment [6] is TGFBR2. Details: species or system human, MV4-11 + K-562 + COLO205 + SK-N-BE2 + OVCAR-8. The following applies: compound concentrations:0.3nM, 1nM, 3nM, 10nM, 30nM, 100nM, 300nM, 1000nM,R2:0.95772159417417102,slope:0.90025260883160396,EC50 Standard Error, by the legend:Standard error of the EC50 estimation as provided by the drc package.
In experiment [7] the test system is ACVR2B. Details: species or system human, MV4-11 + K-562 + COLO205 + SK-N-BE2 + OVCAR-8. Conditions: read-out: apparent Kd, n = 1.
In experiment [8] the test system is PRKACG. Further details: species or system human, MV4-11 + K-562 + COLO205 + SK-N-BE2 + OVCAR-8. Conditions: compound concentrations:0.3nM, 1nM, 3nM, 10nM, 30nM, 100nM, 300nM, 1000nM,R2:0.71933853436235096,slope:7.8735043887932097,EC50 Standard Error, by the legend:Standard error of the EC50 estimation as provided by the drc package.
In experiment [9] the test system is AAK1. The following applies: compound concentrations:3nM, 10nM, 30nM, 100nM, 300nM, 1000nM, 3000nM, 30000nM,R2:0.99102510116180997,slope:1.0759365754475601,EC50 Standard Error, by the legend:Standard error of the EC50 estimation as provided by the drc package.
The subject of experiment [10] is AURKA. The following applies: compound concentrations:3nM, 10nM, 30nM, 100nM, 300nM, 1000nM, 3000nM, 30000nM,R2:0.99130699388271104,slope:0.94634188293278299,EC50 Standard Error, by the legend:Standard error of the EC50 estimation as provided by the drc package.
Experiment [11] has as its system AURKB. The following applies: compound concentrations:3nM, 10nM, 30nM, 100nM, 300nM, 1000nM, 3000nM, 30000nM,R2:0.99833060468955204,slope:0.90064720888108796,EC50 Standard Error, by the legend:Standard error of the EC50 estimation as provided by the drc package.
Experiment [12] has as its system BCR. The following applies: compound concentrations:3nM, 10nM, 30nM, 100nM, 300nM, 1000nM, 3000nM, 30000nM,R2:0.97560136182595103,slope:1.05645406378656,EC50 Standard Error, by the legend:Standard error of the EC50 estimation as provided by the drc package.
Experiment [13] deals with BMP2K. Conditions: compound concentrations:3nM, 10nM, 30nM, 100nM, 300nM, 1000nM, 3000nM, 30000nM,R2:0.98755156955359502,slope:1.4167647234137799,EC50 Standard Error, by the legend:Standard error of the EC50 estimation as provided by the drc package.
Experiment [14] relates to BMPR2. Conditions: compound concentrations:3nM, 10nM, 30nM, 100nM, 300nM, 1000nM, 3000nM, 30000nM,R2:0.93324573239730002,slope:2.2231806087315,EC50 Standard Error, by the legend:Standard error of the EC50 estimation as provided by the drc package.
The test system of experiment [15] is CCNH. The following applies: compound concentrations:3nM, 10nM, 30nM, 100nM, 300nM, 1000nM, 3000nM, 30000nM,R2:0.984368608654974,slope:1.5961170242536,EC50 Standard Error, by the legend:Standard error of the EC50 estimation as provided by the drc package.
The subject of experiment [16] is CHEK1. Conditions: compound concentrations:3nM, 10nM, 30nM, 100nM, 300nM, 1000nM, 3000nM, 30000nM,R2:0.99154934454702504,slope:1.2455496028398201,EC50 Standard Error, by the legend:Standard error of the EC50 estimation as provided by the drc package.
The subject of experiment [17] is EPHA1. Conditions: compound concentrations:3nM, 10nM, 30nM, 100nM, 300nM, 1000nM, 3000nM, 30000nM,R2:0.96586410409124401,slope:0.42399886433003398,EC50 Standard Error, by the legend:Standard error of the EC50 estimation as provided by the drc package.
Experiment [18] deals with EPHA7. Conditions: compound concentrations:3nM, 10nM, 30nM, 100nM, 300nM, 1000nM, 3000nM, 30000nM,R2:0.88780253900259998,slope:1.37394463734268,EC50 Standard Error, by the legend:Standard error of the EC50 estimation as provided by the drc package.
Experiment [19] deals with FER. The following applies: compound concentrations:3nM, 10nM, 30nM, 100nM, 300nM, 1000nM, 3000nM, 30000nM,R2:0.99765697857562097,slope:1.03588430141815,EC50 Standard Error, by the legend:Standard error of the EC50 estimation as provided by the drc package.
Experiment [20] deals with FLT3. The following applies: compound concentrations:3nM, 10nM, 30nM, 100nM, 300nM, 1000nM, 3000nM, 30000nM,R2:0.96575906270431899,slope:1.4210084972678201,EC50 Standard Error, by the legend:Standard error of the EC50 estimation as provided by the drc package.

Like-named read-outs stand apart in the source and are kept apart here.

In general, EC50 refers to the concentration needed to bring the measured effect to its halfway point. `Cl.NCc1ccc(-c2nc(-c3ccc(Cl)c(O)c3)c(-c3ccncc3)[nH]2)cc1` [SB-476429-A]: the EC50 in [1] is 174 nM; in experiment [2] it was 174 nM; in [3], 55.9 nM; in [4], 296 nM; in experiment [5] it was 32.8 nM; in experiment [6], 871 nM. Besides, the Kd in [1] (read-out: apparent Kd) was 174 nM; in [2] (read-out: apparent Kd), 174 nM; in [3] (read-out: apparent Kd) it was 28.8 nM; in experiment [4] (read-out: apparent Kd) it was 289 nM; in [5] (read-out: apparent Kd) it was 32.8 nM; in [6] (read-out: apparent Kd) it was 767 nM.

For `Cc1ccc(Nc2ccnc(Nc3ccc4c(c3)CS(=O)(=O)C4)n2)cc1O.Cl` [GW579362A], the potency estimated from few doses in experiment [7] (compound concentrations: 100 nM and 1000 nM (sheet 'Samples'), CATDS: 0.34366648341671902) was 12.4 nM.

As for `CCn1c(-c2nonc2N)nc2c(C#CC(C)(C)O)nc(OCCNC)cc21.Cl` [GSK949675A], the EC50 in experiment [8] was 303 nM. In experiment [8] (read-out: apparent Kd), the Kd was 262 nM.

With TAK659, the concentration giving a half-maximal response (EC50) in experiment [9] is 997 nM; in [10] it was 1280 nM; in experiment [11] it was 161 nM; in experiment [12], 1020 nM; in [13], 537 nM; in [14] it was 325 nM. For the same molecule, the concentration for a half-maximal effect (EC50) was 1730 nM in experiment [15]; 149 nM in experiment [16]; 2910 nM in [17]; 810 nM in experiment [18]; 316 nM in [19]; 507 nM in experiment [20]. The Kd in experiment [9] (read-out: apparent Kd) is 720 nM; in experiment [10] (read-out: apparent Kd), 590 nM; in experiment [11] (read-out: apparent Kd), 86.7 nM; in [12] (read-out: apparent Kd), 528 nM; in [13] (read-out: apparent Kd), 456 nM; in experiment [14] (read-out: apparent Kd), 257 nM. Besides, the Kd in experiment [15] (read-out: apparent Kd) was 1580 nM; in experiment [16] (read-out: apparent Kd), 133 nM; in [17] (read-out: apparent Kd) it was 1000 nM; in [18] (read-out: apparent Kd), 617 nM; in experiment [19] (read-out: apparent Kd), 202 nM; in [20] (read-out: apparent Kd) it was 313 nM.

Turning to `CNc1cc(-c2ccc3c(N)n[nH]c3c2)nc(N)n1` [GSK2224810A], the potency estimated from few doses in [7] (compound concentrations:100 nM and 1000 nM (sheet 'Samples')) was 1190 nM.
